According to PubChem BioAssay (Tox21):
Records with an inconclusive call do not appear. Values without a mark were called inactive. Calls follow the shape of the dose curve; as a rule, active = well fitted cell-killing curve with a large enough effect in the repeat runs; inconclusive = weak or mixed curves, or effect the other way; inactive = no such curve, though single readings can be large or run the other way.

experiment: qHTS assay to identify small molecule antagonists of the sonic hedgehog signaling (Shh) pathway - cell viability counter screen (AID 1259367); conditions: NIH/3T3 Gli1-Luc viability, CellTiter-Fluor, 24 h; series mostly up to 92.4 µM; viability change, negative = cytotoxic: at the top concentration; also: nearly all actives have a fitted effect of over 55% in size
Excerpt: National Center for Advancing Translational Sciences [NCATS]
NIH Chemical Genomics Center [NCGC]
U.S. Environmental Protection Agency [EPA]
National Institutes of Environmental Health Sciences [NIEHS]
National Toxicology Program [NTP]
U.S. Food and Drug Administration [FDA]
The sonic hedgehog (Shh) pathway is essential for normal embryonic development. Dysregulation of the Shh pathway can cause severe developmental defects in organs. Therefore chemicals that interfere with the pathway are potential developmental toxicants. A cell line designated 3T3Gli1-Luc (DMB/OARSA/CFSAN/FDA, Laurel, MD), a NIH/3T3 derived clone containing stably integrated Gli1-Luc reporter is used to detect chemical interference of the Shh pathway, by changes in the expression of the firefly Luc gene under the control of the Gli1 transcriptional response element. This cell line was used to screen Tox21 libraries for identifying and prioritizing the potential developmental toxicants that interfere Shh pathway. Conditioned medium-stimulated mode was used to screen for chemicals inhibiting Shh signaling. The cytotoxicity of the compounds was tested in parallel by measuring the cell viability using CellTiter-Fluor assay system (Promega, Madison, WI) in the same wells.
Tox21 Assay Protocol Summary:
3T3 Gli1-Luc cells were dispensed at 2,000 per well in 5uL of culture medium into white solid bottom 1536-well plates (Greiner Bio-One, Monroe, NC) using a Multidrop Combi (Thermo Scientific, Waltham, MA) dispenser. The assay plates were incubated at 37 C and 5% CO2 for 4hr, and then 23nL of compounds dissolved in DMSO and positive control were transferred using a Pintool station (Wako, San Diego, CA). The compound transfer was followed by the addition of 1ul conditioned medium or assay buffer using two separate tips of Flying Reagent Dispenser (FRD, Aurora Discovery, San Diego, CA). The assay plates were incubated at 37C and 5% CO2 for 24hr. For viability read, after 23hr of compound treatment, 1uL of CellTiter-Fluor reagent (Promega Corporation, Madison, WI) was added to each well of the assay plates using Flying Reagent Dispenser (FRD, Aurora Discovery, San Diego, CA) and incubated the assay plates at 37C for 1hr. The fluorescence signal was quantified using a ViewLux plate reader (Perkin Elmer, Shelton, CT).
% is scaled to controls: 0 for no effect and ±100 for the full control effect.

Compared with `CC1CCC(CO)CC1` (stereo not given), `CC(=O)C1CCCCC1=O` (stereo not given) is higher in “viability change, negative = cytotoxic” value: 0.0523% for the first, 3.6% for the second.

Compared with `CC(C)(C)C(=O)c1ccccc1`, `Cc1ccc(C(=O)c2ccccc2)cc1` is lower in “viability change, negative = cytotoxic” value: 2.57% for the first, -0.162% for the second.

Compared with `COC(=O)Nc1ccc(Cl)c(Cl)c1`, `Clc1cc(Cl)cc(Cl)c1` is lower in “viability change, negative = cytotoxic” value: 9.65% for the first, 5.62% for the second.

Compared with `Cc1ccccc1N=C(N)N=C(N)N`, `CCC(=O)OCc1ccccc1` is lower in “viability change, negative = cytotoxic” value: 8.36% for the first, 5.19% for the second.

Going from `CCCCCCCCCCCCCCC(=O)O` to `CCCCCCCCCC[N+](C)(C)[O-]`, the “viability change, negative = cytotoxic” value rises from -0.0185% to 0.375%.

First: CCO[Si](OCC)(OCC)c1ccccc1
Second: CO[Si](C)(OC)c1ccccc1
The “viability change, negative = cytotoxic” value of the first is lower: -2.75% for the first, -1.21% for the second.

Compared with `N[C@@H](CCC(=O)O)C(=O)O`, `O=C(O)CNC(=O)c1ccc(CO)o1` is higher in “viability change, negative = cytotoxic” value: 0.75% for the first, 1.73% for the second.

First: CCCOC(=O)CC
Second: CC(CO)(CO)[N+](=O)[O-]
The “viability change, negative = cytotoxic” value of the first is higher: 2.8% for the first, -1.97% for the second.

Going from `O=C(c1ccccc1O)c1ccccc1O` to `CCN(Cc1ccccc1)c1ccccc1`, the “viability change, negative = cytotoxic” value falls from -7.65% to -26.7%.

Going from `OCCCCCO` to `O=CN(CCO)CCO`, the “viability change, negative = cytotoxic” value rises from 1.04% to 2.28%.

Compared with `OCCc1ccccn1`, `CCN(CC#N)c1cccc(C)c1` is higher in “viability change, negative = cytotoxic” value: 1.18% for the first, 3.21% for the second.

Going from `O=S(=O)(O)c1cccc(S(=O)(=O)O)c1` to `[Ca+2]`, the “viability change, negative = cytotoxic” value rises from -0.0155% to 3.14%.

Compared with `CO/N=C(\C(=O)N[C@@H]1C(=O)N2C(C(=O)O)=C(CSc3nc(=O)c(O)nn3C)CS[C@H]12)c1csc(N)n1`, `COc1c(N2CCNC(C)C2)c(F)cc2c(=O)c(C(=O)O)cn(C3CC3)c12` (stereo not given) is lower in “viability change, negative = cytotoxic” value: -2.26% [at 42.5 µM] for the first, -17.3% [at 42.5 µM] for the second.

First: O=C(O)Cc1csc(-c2ccc(Cl)cc2)n1
Second: CCCCc1nc(Cl)c(CO)n1Cc1ccc(-c2ccccc2-c2nn[nH]n2)cc1
The “viability change, negative = cytotoxic” value of the first is higher: 2.12% [at 42.5 µM] for the first, -1.35% [at 42.5 µM] for the second.

Going from `COCCOCC(OC)OC` to `CCOC(=O)C(=O)CCCCCCl`, the “viability change, negative = cytotoxic” value rises from 2.02% [at 42.5 µM] to 4.17% [at 42.5 µM].

Compared with `CCN[C@H]1C[C@H](C)S(=O)(=O)c2sc(S(N)(=O)=O)cc21`, `C[C@H]1C[C@H]2[C@@H]3CCC4=CC(=O)C=C[C@]4(C)[C@H]3C(=O)C[C@]2(C)[C@@]1(O)C(=O)CO` is lower in “viability change, negative = cytotoxic” value: 6.45% [at 42.5 µM] for the first, 1.31% [at 42.5 µM] for the second.

Compared with `CN(C)C(=O)Oc1cccc([N+](C)(C)C)c1`, `COc1ccccc1OCC1CNC(=O)O1` (stereo not given) is higher in “viability change, negative = cytotoxic” value: 1.86% [at 42.5 µM] for the first, 2.79% [at 42.5 µM] for the second.

First: Nc1c2c(nc3c1CCC3)CCCC2
Second: c1ccc2sc(SN3CCOCC3)nc2c1
The “viability change, negative = cytotoxic” value of the first is lower: 2.76% [at 42.5 µM] for the first, 5.08% [at 42.5 µM] for the second.

Going from `C[C@@H]1C[C@H]2[C@@H]3C[C@H](F)C4=CC(=O)C(Cl)=C[C@]4(C)[C@@]3(F)[C@@H](O)C[C@]2(C)[C@@]1(O)C(=O)CO` to `CN(C)[C@@H]1C(=O)C(C(=O)NCN2CCCC2)=C(O)[C@@]2(O)C(=O)C3=C(O)c4c(O)cccc4[C@@](C)(O)C3C[C@@H]12` (stereo not given in full), the “viability change, negative = cytotoxic” value falls from 0.412% [at 42.5 µM] to 0.268% [at 42.5 µM].

Going from `NCCCC[C@H](N[C@@H](CCc1ccccc1)C(=O)O)C(=O)N1CCC[C@H]1C(=O)O` to `Cc1coc2ccccc2c1=O`, the “viability change, negative = cytotoxic” value rises from -0.109% [at 42.5 µM] to 1.05% [at 42.5 µM].
